Measured values reported in PubChem BioAssay AID1159580 (chemical genetic matrix, 2015).
About 2,000 (36%) of roughly 5,500 compounds were called active. Roughly 18% stayed inconclusive and do not appear here. Rule as the data show it: active = normalized growth mostly below about 0.91 (no sharp cut-off); inconclusive = no clear call, values can overlap the other calls; inactive = mostly above about 0.92. Some of the results follow.

Experiment: chemical genetic growth profiling, strain panel (AID 1159580);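 also: tested at 20 µM; growth read once vehicle control cultures reached saturation at 30 °C; 1 = growth at the plate median or of vehicle wells; lower values mean less growth of the strain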
Settings: growth OD

Measured: normalized growth

Oc1c(Br)cc(Br)c2cccnc12
active: S. cerevisiae deletion strains, locus YJR075W, strain HOC1, hits give low values 0.0682 | S. cerevisiae deletion strains, locus YKL009W, strain mrt4, hits give low values 0.0898 | S. cerevisiae deletion strains, locus YKL068W, hits give low values 0.0659 | S. cerevisiae deletion strains, locus YKL085W, strain MDH1 (second series), hits give low values 0.0622 | S. cerevisiae deletion strains, locus YKL085W, strain MDH1, hits give low values 0.0622 | S. cerevisiae deletion strains, locus YKL160W, strain elf1, hits give low values 0.0686 | S. cerevisiae deletion strains, locus YKL190W, strain CNB1, hits give low values 0.049 | S. cerevisiae deletion strains, locus YKR001C, strain vps1, hits give low values 0.0714 | S. cerevisiae deletion strains, locus YKR026C, strain gcn3, hits give low values 0.0599 | S. cerevisiae deletion strains, locus YKR091W, strain srl3, hits give low values 0.0574 | S. cerevisiae deletion strains, locus YLL001W, strain dnm1, hits give low values 0.0635 | S. cerevisiae deletion strains, locus YLL026W, hits give low values 0.065 | S. cerevisiae deletion strains, locus YLL041C, strain sdh2, hits give low values 0.0602 | S. cerevisiae deletion strains, locus YLR027C, strain aat2, hits give low values 0.0544 | S. cerevisiae deletion strains, locus YLR039C, strain RIC1, hits give low values 0.0808 | S. cerevisiae deletion strains, locus YLR058C, strain SHM2, hits give low values 0.0497 | S. cerevisiae deletion strains, locus YLR102C, strain apc9, hits give low values 0.0675 | S. cerevisiae deletion strains, locus YLR113W, strain HOG1, hits give low values 0.164 | S. cerevisiae deletion strains, locus YLR221C, strain rsa3, hits give low values 0.061 | S. cerevisiae deletion strains, locus YLR258W, strain gsy2, hits give low values 0.0604 | S. cerevisiae deletion strains, locus YLR262C, strain YPT6 (second series), hits give low values 0.0797 | S. cerevisiae deletion strains, locus YLR262C, strain YPT6, hits give low values 0.106 | S. cerevisiae deletion strains, locus YLR268W, strain sec22, hits give low values 0.0737 | S. cerevisiae deletion strains, locus YLR320W, strain mms22, hits give low values 0.0804 | S. cerevisiae deletion strains, locus YLR330W, strain CHS5, hits give low values 0.0542 | S. cerevisiae deletion strains, locus YLR342W, strain FKS1 (second series), hits give low values 0.0742 | S. cerevisiae deletion strains, locus YLR342W, strain FKS1, hits give low values 0.0656 | S. cerevisiae deletion strains, locus YLR357W, strain rsc2, hits give low values 0.121 | S. cerevisiae deletion strains, locus YLR370C, strain arc18, hits give low values 0.0663 | S. cerevisiae deletion strains, locus YLR371W, strain rom2, hits give low values 0.0714 | S. cerevisiae deletion strains, locus YLR384C, strain iki3, hits give low values 0.0612 | S. cerevisiae deletion strains, locus YLR418C, strain cdc73, hits give low values 0.11 | S. cerevisiae deletion strains, locus YML016C, strain PPZ1, hits give low values 0.0489 | S. cerevisiae deletion strains, locus YML032C, strain rad52, hits give low values 0.0748 | S. cerevisiae deletion strains, locus YML120C, strain ndi1, hits give low values 0.0584 | S. cerevisiae deletion strains, locus YML124C, strain tub3, hits give low values 0.067 | S. cerevisiae deletion strains, locus YMR058W, strain fet3, hits give low values 0.0605 | S. cerevisiae deletion strains, locus YMR078C, strain ctf18, hits give low values 0.0799 | S. cerevisiae deletion strains, locus YMR125W, strain sto1, hits give low values 0.0777 | S. cerevisiae deletion strains, locus YMR129W, hits give low values 0.0576 | S. cerevisiae deletion strains, locus YMR205C, strain PFK2, hits give low values 0.0851 | S. cerevisiae deletion strains, locus YMR223W, strain ubp8, hits give low values 0.0723 | S. cerevisiae deletion strains, locus YMR231W, strain pep5, hits give low values 0.0707 | S. cerevisiae deletion strains, locus YMR263W, strain SAP30, hits give low values 0.0608 | S. cerevisiae deletion strains, locus YMR307W, strain GAS1, hits give low values 0.111 | S. cerevisiae deletion strains, locus YNL067W, strain RPL9B, hits give low values 0.0529 | S. cerevisiae deletion strains, locus YNL071W, strain lat1, hits give low values 0.061 | S. cerevisiae deletion strains, locus YNL128W, strain TEP1, hits give low values 0.0661 | S. cerevisiae deletion strains, locus YNL153C, strain GIM3, hits give low values 0.0523 | S. cerevisiae deletion strains, locus YNL183C, strain NPR1, hits give low values -0.0047 | S. cerevisiae deletion strains, locus YNL209W, strain ssb2, hits give low values 0.0598 | S. cerevisiae deletion strains, locus YNL233W, strain BNI4, hits give low values 0.0553 | S. cerevisiae deletion strains, locus YNL248C, strain rpa49, hits give low values 0.0858 | S. cerevisiae deletion strains, locus YNL250W, strain rad50, hits give low values 0.0799 | S. cerevisiae deletion strains, locus YNL271C, strain bni1, hits give low values 0.075 | S. cerevisiae deletion strains, locus YNL298W, strain CLA4, hits give low values 0.0729 | S. cerevisiae deletion strains, locus YNL307C, strain MCK1, hits give low values 0.078 | S. cerevisiae deletion strains, locus YNL322C, strain KRE1 (second series), hits give low values 0.0637 | S. cerevisiae deletion strains, locus YNL322C, strain KRE1, hits give low values 0.0493 | S. cerevisiae deletion strains, locus YNR049C, strain mso1, hits give low values 0.0578 | S. cerevisiae deletion strains, locus YNR052C, strain pop2, hits give low values 0.0694 | S. cerevisiae deletion strains, locus YOL006C, strain TOP1, hits give low values 0.108 | S. cerevisiae deletion strains, locus YOL012C, strain htz1 0.189 | S. cerevisiae deletion strains, locus YOL147C, strain pex11, hits give low values 0.0679 | S. cerevisiae deletion strains, locus YOR001W, strain rrp6, hits give low values 0.0757 | S. cerevisiae deletion strains, locus YOR061W, strain CKA2, hits give low values 0.048 | S. cerevisiae deletion strains, locus YOR069W, strain VPS5, hits give low values 0.0497 | S. cerevisiae deletion strains, locus YOR070C, strain gyp1, hits give low values 0.59 | S. cerevisiae deletion strains, locus YOR080W, strain dia2, hits give low values 0.0706 | S. cerevisiae deletion strains, locus YOR083W, strain WHI5, hits give low values 0.0621 | S. cerevisiae deletion strains, locus YOR106W, strain vam3, hits give low values 0.0686 | S. cerevisiae deletion strains, locus YOR136W, strain idh2, hits give low values 0.0816 | S. cerevisiae deletion strains, locus YOR144C, strain elg1, hits give low values 0.0654 | S. cerevisiae deletion strains, locus YOR184W, strain ser1, hits give low values 0.0794 | S. cerevisiae deletion strains, locus YOR231W, strain MKK1, hits give low values 0.109 | S. cerevisiae deletion strains, locus YOR265W, strain rbl2, hits give low values 0.0573 | S. cerevisiae deletion strains, locus YOR270C, strain vph1, hits give low values 0.102 | S. cerevisiae deletion strains, locus YOR290C, strain snf2, hits give low values 0.0632 | S. cerevisiae deletion strains, locus YOR316C, strain cot1, hits give low values 0.0675 | S. cerevisiae deletion strains, locus YPL051W, strain arl3, hits give low values 0.0637 | S. cerevisiae deletion strains, locus YPL055C, strain LGE1, hits give low values 0.0663 | S. cerevisiae deletion strains, locus YPL078C, strain atp4, hits give low values 0.0651 | S. cerevisiae deletion strains, locus YPL106C, strain sse1, hits give low values 0.115 | S. cerevisiae deletion strains, locus YPL240C, strain hsp82, hits give low values 0.0569 | S. cerevisiae deletion strains, locus YPL241C, strain CIN2, hits give low values 0.0508 | S. cerevisiae deletion strains, locus YPL256C, strain CLN2, hits give low values 0.126 | S. cerevisiae deletion strains, locus YPR119W, strain clb2, hits give low values 0.0704 | S. cerevisiae deletion strains, locus YPR141C, strain kar3, hits give low values 0.0795 | S. cerevisiae deletion strains, locus YPR163C, strain tif3, hits give low values 0.0768 | S. cerevisiae deletion strains, locus YPR167C, strain met16, hits give low values 0.0675 | S. cerevisiae deletion strains, strain wtn01, hits give low values 0.076 | S. cerevisiae strains, strain wild type, hits give low values 0.0486
